A short description of this experiment: growth inhibition of WT strain, primary screen, mitochondrial fusion inhibitor project, WT and mutant strains, chemical genetic (AID 1362). The conditions noted are these: mitochondrial fusion phenotypic screen, at 10 µM.
The mark [1] stands for this setting: WT strain, growth inhibition, stronger effect = higher value.

Among the data in PubChem BioAssay AID1362 (SRMLSC, 2008) are inhibition values, retold here.

Out of some 190,000 compounds screened, about 4,000 (2.1%) were called active. Cut-off read from the data, not from the text of the source: active = inhibition above about 58%; inactive = the rest, inconclusive results apart; tested in S. cerevisiae. The full list was thinned out, with actives kept by preference.

Consider `CN(C)c1ccc(/C=N/Nc2cc(N3CCOCC3)nc(N3CCOCC3)n2)cc1`, for which the inhibition (usually the relative decrease from the control value, in per cent) runs as follows: under setting [1], 2.15% (inactive); (mutant strain inhibition) -1.62%.
For the compound `CCCNC(=O)Nc1ccccc1C(=O)Nc1ccc(OC)cc1`, the inhibition reads like this: under setting [1], -0.69% (inactive); (mutant strain inhibition) -0.17%.
For the compound `CC(O)CNCCOc1cccc(Oc2ccccc2)c1` (centres undefined), the inhibition by setting is: under setting [1], -0.49% (inactive); (mutant strain inhibition) 17.6%.
Take `CCCNC(=O)CN(Cc1ccccc1F)S(=O)(=O)c1ccc(C)cc1`: the inhibition reads like this: under setting [1], -13.2% (inactive); (mutant strain inhibition) -40.4%.
For `Cc1ccccc1NC(=O)NC1(C(=O)N2CCCC2)CCCCC1`, in that order: -9.64% (inactive) and 7.72%.
For `Cc1ccc(NC(=S)NCc2ccccc2Cl)c(C)c1`, in that order: 41% (inactive) and -1.48%.
For `Cc1nc2sc(C(=O)c3ccccc3)c(N)c2c2c1CCCC2`, in that order: 66.8% (active) and 35.7%.
As for `O=C1NC(Nc2nc3ccccc3s2)(C(F)(F)F)C(=O)N1C1CCCCC1` (centres undefined), the inhibition was 68.5% (active) under setting [1] and 15.8% (mutant strain inhibition).
On to `Cc1cc(=O)oc(C)c1C(=O)Nc1cnc2ccccc2c1`, for which the inhibition under setting [1] is 98.9% (active) and the inhibition (mutant strain inhibition) turned out to be 96.3%.
For `O=C(NC1(C(F)(F)F)NC(=O)N(C2CCCCC2)C1=O)c1ccco1` (centres undefined), in that order: -16.6% (inactive) and -15.1%.
Consider `Cc1nnc(CN(C)Cc2cn[nH]c2-c2ccc(-c3ccccc3)cc2)o1`, for which the inhibition is 6.53% (inactive) under setting [1] and -1.49% (mutant strain inhibition).
With `COc1ccc(C(=O)CN(C(=O)c2ccc(Cl)cc2)N2C(=O)c3ccccc3C2=O)cc1`, the inhibition was 6.73% (inactive) under setting [1] and 27.8% (mutant strain inhibition).
For `COCCCNC(=O)Cn1c(=O)n(Cc2ccccc2Cl)c(=O)c2cc(OC)c(OC)cc21`, in that order: -6.28% (inactive) and 4.75%.
On to `O=C(CCn1c(=S)[nH]c2ccccc2c1=O)NCCCN1CCCC1=O`, for which the inhibition is -5% (inactive) under setting [1] and -5.53% (mutant strain inhibition).
With `CC(C)OCC(O)CN1CCN(C(c2ccccc2)c2ccccc2)CC1` (centres undefined), the inhibition by setting is: under setting [1], 11% (inactive); (mutant strain inhibition) 3.96%.
Take `CCn1cc(C(=O)NCCCN2CCCCCC2)c(=O)c2cc(S(=O)(=O)N3CCc4ccccc4C3)ccc21`: the inhibition is, setting by setting: under setting [1], 4.36% (inactive); (mutant strain inhibition) -2.13%.
For `COc1ccc(-c2ccc(CNCCCN3CCOCC3)o2)cc1Cl`, in that order: 6.85% (inactive) and 12.6%.
For the compound `CCC1(C)Cc2c(sc3nc(SC)nc(N)c23)CO1` (centres undefined), the inhibition is, setting by setting: under setting [1], -20.9% (inactive); (mutant strain inhibition) -10.7%.
The corresponding values for `CSc1cccc(NC(=S)N(Cc2ccccc2)Cc2ccccn2)c1` are 65.9% (active) and 28.6%.
As for `Clc1cccc(N=C2NN=C(c3ccc4c(c3)OCCO4)CS2)c1`, the inhibition is 67.3% (active) under setting [1] and 17% (mutant strain inhibition).
Turning to `CCN(CC)CCN(C(=O)c1ccc(N2C(=O)CCC2=O)cc1)c1nc2cc3c(cc2s1)OCO3`, the inhibition is 2.8% (inactive) under setting [1] and -0.18% (mutant strain inhibition).
For `COc1ccc(C(=O)NNC(=O)c2cc(C)[nH]n2)cc1`, in that order: -20% (inactive) and -23.8%.
`CN(NC(=O)C1CC(=O)N(c2ccccc2)C1)C1=NS(=O)(=O)c2ccccc21` (centres undefined): the inhibition reads like this: under setting [1], -6.62% (inactive); (mutant strain inhibition) 8.77%.
Turning to `COc1cccc2sc(N(CCCN(C)C)C(=O)C(c3ccccc3)c3ccccc3)nc12`, the inhibition reads like this: under setting [1], 96.8% (active); (mutant strain inhibition) 88.8%.
For `Cc1nnsc1C(=O)N/N=C/c1cccc(C(F)(F)F)c1`, in that order: 36.2% (inactive) and 7.39%.
For `Fc1ccccc1C(c1nnnn1Cc1ccc2c(c1)OCO2)N1CCN(Cc2ccccc2)CC1` (centres undefined), in that order: 15.4% (inactive) and 18.9%.
The corresponding values for `O=C(N/N=C/c1ccccn1)c1ccc(S(=O)(=O)N2CCCCCC2)cc1` are 2.23% (inactive) and 0.85%.
For `Cc1ccc(NC(=O)CN2CCC(C(N)=O)CC2)cc1[N+](=O)[O-]`, the inhibition reads like this: under setting [1], -8.61% (inactive); (mutant strain inhibition) -3.52%.
For the compound `Cc1cc(C(=O)CCl)c(C)n1CC1COc2ccccc2O1` (centres undefined), the inhibition was 7.72% (inactive) under setting [1] and 25.4% (mutant strain inhibition).
The corresponding values for `CCn1c(=S)[nH]c2sc3c(c2c1=O)CCCCC3` are 44.5% (inactive) and 47.1%.
Regarding `CCCCCCCC1(C)NC(=O)N(CC(=O)Nc2cc(C)on2)C1=O` (centres undefined), the inhibition was 3.19% (inactive) under setting [1] and -21% (mutant strain inhibition).
Turning to `CC1CC2=C(CC1/C=N/NC(N)=S)C(C)(C)CCC2` (centres undefined), the inhibition under setting [1] was 67.3% (active) and the inhibition (mutant strain inhibition) is 64.1%.
For `Cc1cc2c(cc1C)[n+](C)cn2CC(O)COCC1CC=CCC1` (centres undefined), in that order: 0.89% (inactive) and -7.37%.
For `COc1ccc(Br)cc1/C=N/NC(=O)c1cccc(S(=O)(=O)N2CCOCC2)c1`, in that order: 1.71% (inactive) and -16.2%.
For `O=C(C(=O)N1CCc2ccccc2C1)c1c[nH]c2ccccc12`, in that order: 12.7% (inactive) and -9.54%.
As to `O=C(c1cccnc1)N(c1cc2sc(=O)oc2c2ccccc12)S(=O)(=O)c1ccccc1`, the inhibition under setting [1] was 69% (active) and the inhibition (mutant strain inhibition) turned out to be 25.4%.
In the case of `O=C(NC(=S)Nc1cccc(-c2ccc(CO)o2)c1)c1cccs1`, the inhibition is 6.13% (inactive) under setting [1] and 12.3% (mutant strain inhibition).
The corresponding values for `Cc1ccc(C2CC(c3cccc(NS(C)(=O)=O)c3)=NN2S(C)(=O)=O)cc1` (centres undefined) are 4.24% (inactive) and 6.73%.
With `CCN1CCC2(CCN(Cc3cn[nH]c3-c3ccc(OC)c(F)c3)C2)C1` (centres undefined), the inhibition by setting is: under setting [1], -2.46% (inactive); (mutant strain inhibition) -5.08%.
The corresponding values for `O=C(NC1CC1)c1ccc(-c2ccccc2)cc1` are -18.3% (inactive) and 8.3%.
In the case of `COc1nc(NC2CCCCC2)nc(N2CCCCCC2)n1`, the inhibition under setting [1] is 66.3% (active) and the inhibition (mutant strain inhibition) is 28.3%.
The corresponding values for `CC(C)(C)N(CC#CCC(O)(c1ccccc1)C1CCCC1)CCO` (centres undefined) are -9.77% (inactive) and -9.45%.
